# The whole screen tested about 320,000 compounds, of which about 2,100 (0.66%) were called active. Another 53% or so got no clear call; they are omitted. The sample holds actives, similar compounds and a random draw of the others, so the mix is not that of the screen. The call rests on the fitted dose curve; in most records, active means well fitted inhibition curve with a large enough effect in the signal ratio, with a control signal flat (not every such curve was filed as active); inconclusive means small, poorly fitted or top-dose-only effect, or effect the other way, or a change in a side signal; inactive means flat fitted curve, though single readings scatter; the % refers to the signal ratio.
# Test: qHTS Assay for Lipid Storage Modulators in Drosophila S3 Cells;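 on cell number change: cells counted by Cell Tracker Red CMTPX staining in the red channel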; on lipid storage change, negative = inhibition: on the % scale 0 is the no-effect control and ±100 the full control effect
# Details: BODIPY lipid droplet fluorescence, 18-24 h, cells fed with added oleic acid; cell number change: measured here: cell count max response; series mostly up to 46.1 µM; lipid storage change, negative = inhibition: at the top concentration
# In short: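 Drosophila S3 cells got compounds at several concentrations plus oleic acid (400 uM solution). Laser-scanning cytometry with 488 nm excitation read lipid droplets at 500-530 nm and cells at 575-640 nm. Percent activity was relative to 20 uM Triacsin C.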
# Potency means the concentration at half of the fitted maximal effect.
Structure (SMILES),"lipid storage change, negative = inhibition",cell number change,outcome,Potency
CCN(CC)S(=O)(=O)c1ccc(OCC(=O)NC(=O)c2ccccc2OC)c([N+](=O)[O-])c1,-8.1% (inactive),2.39%,–,–
O=C(NCCOc1ccccc1)C1CCCN1C(=O)c1cccs1 (stereo not drawn),-2.36% (inactive),-1.16%,–,–
NC(=O)CC(NC(=O)Cc1ccc(Br)cc1)c1ccc(NCCc2ccc(Cl)cc2)c([N+](=O)[O-])c1 (stereo not drawn),0.303% (inactive),-9.69%,–,–
COc1ccc(C(=O)NNC(=S)NC(=O)c2ccco2)cc1,-27% (inactive),1.44%,–,–
Cc1[nH]c(C)c(S(=O)(=O)NCCc2ccccc2)c1C(=O)N1CCCCC1,–,-13.9%,–,11.6 µM (active)
COCc1nnc(NS(=O)(=O)c2ccc(C)cc2)s1,5.32% (inactive),-2.98%,–,–
CC1=C(C(N)=O)C(c2cccs2)n2ncnc2N1 (stereo not drawn),-8.85% (inactive),-0.857%,–,–
C/C(=C\C=C(C#N)C#N)c1cc(C#N)c(N)o1,–,-22.3%,–,16.4 µM (active)
COc1cccc(CNC(=O)CCCNS(=O)(=O)c2cccs2)c1,-4.23% (inactive),-2.45%,–,–
COCCNc1ncnc2nc[nH]c12,–,7.15%,inactive,–
CCOC(=O)CN1NC2(CCC(C(C)(C)C)CC2)NC1=S (stereo not drawn),-2.81% (inactive),0.162%,–,–
Cc1cccc(C(=O)O/N=C/c2ccc(Br)cc2)c1,–,7.42%,inactive,–
Cc1ccc(N=Nc2ccc(O)c3ncccc23)cc1,0.161% (inactive),-11.6%,–,–
Cc1cccc(OC2CCN(Cc3c(C(=O)N4CCCC4)nc4ccccn34)CC2)c1,28.5% (inactive),17.9%,–,–
Cc1ccccc1S(=O)(=O)Oc1ccccc1C(=O)Oc1ccccc1,-2.83% (inactive),-11.7%,–,–
O=C(CSc1ccccc1)NCc1ccco1,–,-1.34%,inactive,–
Cc1cccc(C(=O)Nc2nnc(S(=O)(=O)N3CCOCC3)s2)c1,-27.6% (inactive),-0.612%,–,–
CC(Oc1ccccc1)c1nnc(N)s1 (stereo not drawn),-1.67% (inactive),14.9%,–,–
COc1ccc(S(=O)(=O)NCC2CCCN(C(=O)C=C(C)C)C2)cc1 (stereo not drawn),0.395% (inactive),-5.61%,–,–
COc1cccc(-c2noc(CCCC(=O)N3CCOCC3)n2)c1,-11.5% (inactive),-4.07%,–,–
O=C(Nc1ccc(F)cc1)c1ccc(CN2CCc3ccccc3C2)cc1,–,-4.53%,–,5.17 µM (active)
O=C(CCN1CCCCC1)Nc1ccccc1,-20.5% (inactive),-23.3%,–,–
CC(C)NC(=O)c1cc(-n2cnnc2)ccc1Cl,–,-14.2%,–,25.9 µM (active)

Structure (SMILES),"lipid storage change, negative = inhibition",cell number change,outcome,Potency
COC(=O)c1cc(C)sc1NC(=O)CN1CCN(C(=O)c2ccco2)CC1,–,3.78%,–,1.84 µM (active)
CC1=C(C(=O)OCC(C)C)[C@]23C(=O)c4ccccc4[C@@]2(O1)OC(N)=C3C#N,1.93% (inactive),-12%,–,–
O=C(CCNS(=O)(=O)c1ccc(Cl)cc1)N1CCN(Cc2ccccc2)CC1,-8.38% (inactive),-14.8%,–,–
Cc1c(C(=O)NC(C)C)c(-c2ccccc2)nn1-c1ccccc1,6.49% (inactive),-7.38%,–,–
CC(=O)c1nn(-c2cccc(Br)c2)cc1C(=O)c1ccc2ccccc2c1,–,-7.14%,–,5.17 µM (active)
CCc1ccc(-c2cc(C)no2)cc1S(=O)(=O)N1CCN(c2ccccc2OC)CC1,-26.9% (inactive),23.3%,–,–
Cc1nc2ccccc2c(N)c1C(=O)/C=C/c1ccccc1,–,-20.1%,–,14.6 µM (active)
CNC(=O)c1ccccc1S(=O)(=O)c1ccccc1C#N,4.63% (inactive),-5.1%,–,–
COCCn1nnnc1SCC(=O)N1CCCCC1,0.19% (inactive),6.22%,–,–
CCC(=O)Nc1c2c(nn1-c1ccc(OC)cc1)CS(=O)C2 (stereo not drawn),-15% (inactive),-17%,–,–
CCn1c(SC)nnc1-c1sc2cc(Cl)ccc2c1Cl,22.8% (inactive),-4.88%,–,–
CCN(CC)S(=O)(=O)c1ccc(/C=C/C(=O)OCC(=O)Nc2cccc3ccccc23)cc1,7.73% (inactive),15.5%,–,–
CCC(C(=O)NCc1ccco1)N(C(=O)CNS(=O)(=O)c1ccc(F)cc1)c1ccccc1F (stereo not drawn),-15.5% (inactive),-1.9%,–,–
COc1cc(/C=C2\SC(=S)N(CCC(=O)Nc3ccccc3O)C2=O)cc(OC)c1OC,–,–,inactive,–
Oc1ccc2ccccc2c1N=Nc1ccc(F)cc1,–,-18.6%,–,5.8 µM (active)
COC(=O)[C@H](CCSC)NC(=O)NCc1ccccc1F,-0.91% (inactive),-14.5%,–,–
Cc1ccc(S(=O)(=O)N(CC(=O)N2CCCCC2)c2cccc(C)c2)cc1,–,-21.5%,inactive,–
COc1ccc(Cl)cc1NC(=O)CN(C)CC(=O)N1CC(=O)Nc2ccccc21,–,-5.42%,–,1.3 µM (active)
Cn1c(=O)c2c(nc(SCc3ccccn3)n2C)n(C)c1=O,–,-19.6%,inactive,–
O=C(Nc1nc(-c2cccs2)c(C(=O)C(F)(F)F)s1)c1ccccc1,-1.08% (inactive),–,–,–
O=C(Nc1ccc(S(=O)(=O)N2CCOCC2)cc1)c1ccccc1,-6.47% (inactive),-4.33%,–,–
CCOC(=O)c1c(-c2ccccc2)csc1NC(=O)C1CCCO1 (stereo not drawn),-8.83% (inactive),-4.26%,–,–
